Hits are enriched below; roughly 9.4% of the tested compounds scored in any of these assays.
Rab9 prom act = qHTS Assay for Rab9 Promoter Activators; Huh7 Rab9 promoter-luciferase reporter, luminescence, 24 h; Potency, µM (series often up to 9.22 µM), inactives show at the highest dose activation, negative = inhibition, most hits filed as activators; AID 485297, 2010; 320,000 tested, 2.8% active; further: % of control where 0% means no effect; nearly all actives have a fitted effect of over 60% in size
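Luminescence from Amplite-detected luciferase (10 minutes, ambient) reports Rab9 promoter activation. Before that, stable Rab9-luciferase Huh7 cells (1500/well, reduced-serum OP-MEM I plus 10% FBS) were exposed to compound for 24 hours at 37C.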
SMN2 splice up = qHTS Assay for Enhancers of SMN2 Splice Variant Expression; Potency, µM (top dose mostly 46.1 µM), without a hit: top-dose activity change, positive = activation, usual class: activators; HEK293 SMN2-luciferase splicing reporter, luminescence, 30-36 h; 210,000 tested, 2.8% active; further: % of control where 0% means no effect; nearly all actives have a fitted effect of over 55% in size
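HEK293 cells carry an SMN2 […]–luciferase reporter in which exon 7 inclusion puts luciferase in frame. Cells were plated 10-12 h before compound addition, then incubated 30-36 h at 37C. ONE-Glo luminescence was read; sodium butyrate at 4.5 mM final served as control.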
ELG1 genotox = qHTS screen for small molecules that induce genotoxicity in human embryonic kidney (HEK293T) cells expressing luciferase-tagged ELG1. HEK293T ELG1-luciferase reporter, luminescence, 16 h. Potency, µM (series often up to 46 µM), for inactives: top-dose activity change, positive = activation, actives largely listed as activators. 330,000 tested, 1.3% active; further: % of control where 0% means no effect; nearly all actives have a fitted effect of over 60% in size
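Step 1: seed 2,000 HEK293T ELG1-luciferase cells per well. Step 2: add compound or DMSO, incubate 16 hr at 37 °C. Step 3: ONE-Glo, 30 min at room temperature, read luminescence.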
FLuc counter = qHTS profiling assay for firefly luciferase inhibitor/activator using purifed enzyme and Km concentrations of substrates (counterscreen for miR-21 project). Luciferin 4-monooxygenase (Photinus pyralis), P08659. purified FLuc, Km substrates, luminescence inhibition. Potency, µM (top dose mostly 57.5 µM), without a hit: top-dose activity change, negative = inhibition, most hits filed as inhibitors. 360,000 tested, 6.9% active. AID 588342, 2011;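 further: plate controls were vehicle for no effect and reference inhibitor for full effect; nearly all actives have a fitted effect of over 55% in size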
Target sequence (P08659 whole entry, looked up): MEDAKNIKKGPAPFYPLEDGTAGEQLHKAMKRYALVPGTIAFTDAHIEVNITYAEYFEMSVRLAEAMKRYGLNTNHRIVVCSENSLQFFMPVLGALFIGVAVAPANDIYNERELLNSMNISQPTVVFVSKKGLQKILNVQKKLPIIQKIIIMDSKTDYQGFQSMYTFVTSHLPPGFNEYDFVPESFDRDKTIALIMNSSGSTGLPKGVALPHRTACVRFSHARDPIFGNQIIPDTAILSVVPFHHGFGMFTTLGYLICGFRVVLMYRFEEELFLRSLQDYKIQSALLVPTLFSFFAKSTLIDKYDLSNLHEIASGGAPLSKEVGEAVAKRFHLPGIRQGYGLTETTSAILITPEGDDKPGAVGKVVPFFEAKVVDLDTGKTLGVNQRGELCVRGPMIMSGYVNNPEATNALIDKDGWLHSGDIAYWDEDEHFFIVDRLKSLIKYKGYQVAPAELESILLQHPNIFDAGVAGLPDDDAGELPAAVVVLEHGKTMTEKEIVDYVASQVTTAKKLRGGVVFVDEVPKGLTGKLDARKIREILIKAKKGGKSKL
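Purified P. pyralis luciferase (10nM final) with 10uM D-luciferin and 10uM ATP (Km levels) in 50mM Tris acetate pH 7.5, 10mM Mg acetate, 0.01% Tween-20, 0.05% BSA; qHTS 6-point titration, ~60 µM downward; luminescence read.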
ELG1 DNA repair = qHTS screen for small molecules that inhibit ELG1-dependent DNA repair in human embryonic kidney (HEK293T) cells expressing luciferase-tagged ELG1; 330,000 tested, 2.3% active; Potency, µM (top dose mostly 46.1 µM), for inactives: at the highest dose activity change, negative = inhibition, actives largely listed as inhibitors; HEK293T ELG1-luciferase reporter, luminescence, 16 h; DNA damage induced by 5-fluorouridine; further: on the % scale 0 is the no-effect control and ±100 the full control effect; nearly all actives have a fitted effect of over 55% in size
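Cells (2,000 per well) received 5-fluorouridine plus test compound or DMSO and were incubated 16 hr at 37 °C, 5% CO2. Luciferase activity was read by luminescence 30 min after ONE-Glo addition; signal suppression marked inhibition of damage-induced ELG1 function.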
NPC1 prom act = qHTS Assay for NPC1 Promoter Activators; Huh7 NPC1 promoter luciferase reporter, 24 h; Potency, µM (titrated, usually from 9.22 µM), inactives show top-dose activation, most hits filed as activators; 320,000 tested, 2.4% active; AID 485313, 2010; further: % of control where 0% means no effect; nearly all actives have a fitted effect of over 60% in size
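In 1536-well qHTS, Huh7 cells harboring an NPC1 promoter–luciferase construct received compound for 24 h; activation was quantified by luminescence following luciferase reagent addition.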
* = called active by the depositor; ? = inconclusive; · = not tested or not shown; [ ] = another dose, or the depositor's remark. The call rests on the fitted dose curve; in most records, active means well fitted curve in the direction sought with a large enough effect; inconclusive means small, poorly fitted or top-dose-only effect, or another doubt; inactive means no such curve, though single readings can be large; an effect the other way counts as inactive or inconclusive. Potency means the concentration at half of the fitted maximal effect.

SMILES	Rab9 prom act	SMN2 splice up	ELG1 genotox	FLuc counter	ELG1 DNA repair	NPC1 prom act
CCc1ccc(-n2nc3cc(C)c(NC(=O)c4cc(Cl)ccc4OC)cc3n2)cc1	·	7.0%	·	-18.8%	·	·
COC(=O)c1ccc(NC(=O)CCS(=O)(=O)c2ccc(Br)cc2)cc1	-7.2%	-12.2%	0.1%	-1.6%	-18.8%	0.3%
COc1ccccc1C(=O)Nc1ccc(N2CCN(S(C)(=O)=O)CC2)cc1	?	?	9.2µM*	?	?	24.7%
O=c1/c(=C/c2ccc([N+](=O)[O-])cc2)sc2n1CCCN=2	3.55µM*	11.8%	?	?	?	2.82µM*
Cc1nc(SCC(=O)Nc2nc3ccccc3s2)c(C#N)c(C)c1C	-48.2%	-101.9%	-12.4%	2.13µM*	5.17µM*	-26.2%
CCc1ccc2oc(-c3cccc(NC(=O)c4cc5ccccc5o4)c3)nc2c1	·	?	·	2.39µM*	·	·
CCOC(=O)c1c(C)[nH]c(C)c1C(=O)COC(=O)CNC(=O)C1CCCCC1	-1.2%	11.7%	3.4%	2.8%	2.1%	-5.6%
Cc1ccc(NC(=O)c2ccc(Br)o2)cc1S(=O)(=O)N(C)C	?	?	4.3%	13.5µM*	?	?
CC(=O)Nc1nc2cc3c(cc2s1)OCO3	3.98µM*	?	?	19µM*	?	?
Oc1ccc(/C=N/Nc2ncnc3c2ncn3Cc2ccccc2)cc1O	2.3%	-1.6%	?	9.53µM*	?	-6.3%
Cc1ccc(C(=O)Nc2cc([N+](=O)[O-])ccc2F)s1	-7.5%	-9.4%	-1.3%	?	2.9%	-4.1%
Cc1ccc(NC(=O)CN(C)S(=O)(=O)c2cccs2)c(Br)c1	13.8%	·	10.5%	23.9µM*	?	3.4%
COc1ccc(OCc2cc(/C=N\NC(=O)c3ccccc3)ccc2OC)cc1	?	·	?	12µM*	?	?
O=C(Nc1ccc2c(c1)OCO2)c1ccc(Br)o1	2.82µM*	11.2µM*	18.4µM*	23.9µM*	?	2.51µM*
CCOC(=O)Cn1cnc(-c2ccc([N+](=O)[O-])cc2)c1	?	?	?	12µM*	?	22.7%
CCCCC(=O)Nc1nc2ccc(C(=O)OC)cc2s1	2.24µM*	?	?	?	?	?
Cc1ccccc1-c1cc(Nc2ccc(F)cc2)ncn1	·	14.9%	·	·	·	·
Cc1ccc(Nc2nnc(SC3CCOC3=O)s2)cc1 (centres undefined)	-3.0%	13.9%	2.6%	16.9µM*	3.0%	6.5%
CCC(Cc1ccccc1)NC(=O)Cn1ncc2c3ccccc3n(Cc3ccccc3)c2c1=O (centres undefined)	·	0.0%	·	5.6%	·	·
COc1cccc(C(=O)Nc2ccc(C)cc2)c1	1µM*	11.2µM*	1.84µM*	6.01µM*	?	1.41µM*
Cc1ccnc(NC(=O)c2cccc3ccccc23)c1	?	·	0.1%	2.5%	-2.9%	?
O=S(=O)(c1ccc(Cl)cc1)c1nc(-c2ccco2)oc1SCc1ccc(F)cc1	·	-49.2%	·	-8.6%	·	·
CNS(=O)(=O)c1cccc(C(=O)OCC(=O)c2cc(C)n(-c3ccc4c(c3)OCO4)c2C)c1	-2.8%	-23.6%	11.1%	?	-14.9%	-1.4%
Nc1ccc2nc(-c3cc(Cl)c(N)c(Cl)c3)[nH]c2c1	3.16µM*	15.8µM*	?	6.01µM*	?	?
CCOC(=O)N1CCN(C(=O)c2ccc3c(=O)n(Cc4ccccc4)c(=S)[nH]c3c2)CC1	1.6%	-11.4%	-1.9%	-2.7%	-12.7%	-3.0%
SMILES	Rab9 prom act	SMN2 splice up	ELG1 genotox	FLuc counter	ELG1 DNA repair	NPC1 prom act
Fc1ccc(NCc2nnc(SCc3nnc(-c4ccccc4)o3)n2Cc2ccccc2)cc1	-6.7%	-27.3%	-15.1%	-5.7%	15.8µM*	6.8%
CCN1CCN(Cc2ccc(NC(=O)Nc3ccc(OC)cc3)cc2)CC1	27.5%	18.7%	?	?	?	16.6%
O=C(CSc1nnc(NC(=O)c2c(F)cccc2F)s1)Nc1ccc(F)cc1	2.24µM*	·	19.4%	-4.1%	?	?
O=C(COc1ccccc1)NCCc1csc(-c2ccc(Cl)cc2)n1	·	·	·	-17.8%	·	·
CSc1nc(-c2ccc(Cl)cc2)nn1C(=O)c1ccccc1	?	·	17.1%	10.7µM*	?	24.7%
COc1cc(C2NC(=O)C(C#N)=C(S)N2c2ccc(C)cc2)ccc1OC(C)C (centres undefined)	-0.2%	-30.5%	?	15.1µM*	?	0.5%
Nc1c(-c2cccc(Cl)c2)cnn1-c1ccccc1	?	·	17.9%	16.9µM*	?	?
O=C(O)c1ccc(Nc2nc(-c3ccccc3)nc3ccccc23)cc1	-8.9%	·	-5.6%	21.3µM*	-10.7%	-3.8%
CC(=O)c1ccc(NC(=O)CCc2c(C)nn(-c3ccc4nnc(C)n4n3)c2C)cc1	·	·	·	-0.1%	·	·
CCCN(C(=O)c1cc(S(=O)(=O)N(C)c2ccc(OCC)cc2)ccc1C)C1CCS(=O)(=O)C1 (centres undefined)	-2.0%	·	-0.1%	·	9.8%	-0.8%
Cc1nonc1OCCN1CCN(c2ccc([N+](=O)[O-])cc2)CC1	-2.6%	·	-3.4%	0.1%	20.6µM*	-6.4%
CC(=O)N1CCCc2cc(S(=O)(=O)N(C)CC(=O)Nc3cccc(Cl)c3C)ccc21	·	·	·	-8.2%	·	·
Cn1nc(C(=O)Nc2nc3ccc(S(C)(=O)=O)cc3s2)ccc1=O	-1.3%	-1.9%	10.6%	10.7µM*	?	0.4%
CCOc1ccc(-c2cc(C(=O)NCC3CCCO3)c3ccccc3n2)cc1 (centres undefined)	17.6%	?	-11.1%	5.36µM*	?	12.8%
COc1ccc(C(=O)Nc2ccc(S(=O)(=O)N3CCOCC3)cc2)cc1OC	-5.7%	13.5%	-0.2%	2.4%	-2.0%	0.4%
Cc1cccc[n+]1CC(=O)N1c2ccccc2Sc2ccccc21	5.1%	3.3%	-3.3%	-1.0%	-11.7%	1.2%
COc1ccc(/C=N/n2c(C)nc3ccccc3c2=O)cc1OC	-3.2%	·	1.3%	-4.5%	6.0%	10.2%
O=C(O)c1cccc2cccc(-c3cccc4cccc(C(=O)O)c34)c12	·	-12.9%[9.22 µM]	·	·	·	·
COc1ccc2cc(C3OCCO3)c(Cl)nc2c1	2.51µM*	·	?	12µM*	?	2.51µM*
COc1ccc(CC(=O)Nc2ccc(-c3csc(C)n3)cc2)cc1	0.8%	·	1.9%	-5.7%	-0.8%	1.4%
O=C(O)c1ccccc1-c1ccccc1C(=O)Nc1ccc(-c2nc3cc(Cl)ccc3o2)cc1	13.9%	·	17.4%	15.1µM*	?	1.4%
COc1ncccc1-c1nnn(-c2ccc(Cl)nc2)n1	?	·	5.3%	?	?	25.8%

Assay outcomes deposited in PubChem by National Center for Advancing Translational Sciences (NCATS).
